Assay outcomes (PubChem BioAssay)
Only some compounds are listed: those with a hit (about 10% of all), similar ones and a draw of the others.
NIH3T3 tox – Cytotoxic Profiling in NIH 3T3 Cell Line of Diverse Libraries Using Quantitative High-Throughput Screening | Potency, µM (titrated, usually from 96.7 µM), usual class: inhibitors | 4.3% of 94,000 active | NIH 3T3 viability, CellTiter-Glo ATP luminescence, 48-72 h; also: nearly all actives have a fitted effect of over 55% in size
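Cytotoxicity is measured as loss of cellular ATP: NIH 3T3 cells (400/well) are exposed to compound for 48 or 72 hr at 37 °C, then CellTiter-Glo luminescence is imaged after 10 min at room temperature.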
Luciferase inh – Firefly luciferase inhibition profiling of diverse chemical library using quantitative high-throughput screening. Luciferin 4-monooxygenase (Photinus pyralis), P08659. purified P. pyralis luciferase, luminescence, biochemical. Potency, µM (series often up to 115 µM), usual class: inhibitors. 2.5% of 76,000 active. AID 1347043, 2019; also: nearly all actives have a fitted effect of over 65% in size
Target sequence (P08659 whole entry, looked up): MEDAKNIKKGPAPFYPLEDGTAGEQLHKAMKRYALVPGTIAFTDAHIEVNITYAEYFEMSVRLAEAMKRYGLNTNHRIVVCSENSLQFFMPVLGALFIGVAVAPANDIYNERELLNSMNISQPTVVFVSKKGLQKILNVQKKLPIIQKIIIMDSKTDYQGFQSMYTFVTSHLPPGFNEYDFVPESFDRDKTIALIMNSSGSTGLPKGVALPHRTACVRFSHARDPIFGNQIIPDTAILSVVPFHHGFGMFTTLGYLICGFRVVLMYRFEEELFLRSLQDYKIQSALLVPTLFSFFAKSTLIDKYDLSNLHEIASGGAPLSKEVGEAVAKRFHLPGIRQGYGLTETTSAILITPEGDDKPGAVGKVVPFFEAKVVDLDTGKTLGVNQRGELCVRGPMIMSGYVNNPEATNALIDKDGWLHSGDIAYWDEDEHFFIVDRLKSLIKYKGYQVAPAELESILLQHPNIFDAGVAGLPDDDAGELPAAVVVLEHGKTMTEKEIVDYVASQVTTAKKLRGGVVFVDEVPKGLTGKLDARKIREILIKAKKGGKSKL
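Luminescence read by CCD imaging after purified firefly luciferase (10nM final) was added to substrate buffer holding 10uM D-luciferin and 10uM ATP, pH 7.5, pre-dosed with compound.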
GPT2 inh – Primary qHTS assay for inhibitors of Glutamate pyruvate transaminase 2 (GPT2); AID 1671188, 2021; Recombinant GPT2, coupled pyruvate oxidase/HRP Amplex Red fluorescence; 0.25% of 100,000 active; Alanine aminotransferase 2 (Homo sapiens), Q8TD30; Potency, µM (top dose mostly 57.7 µM), usual class: inhibitors; also: nearly all actives have a fitted effect of over 60% in size
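GPT2 10ng/uL, a-KG 250uM, L-Ala 2mM, HEPES pH7.5 + 0.0001% Tween; 30 min RT. Then Amplex mix (PO/HRP/ThPP), 30 min RT dark, fluorescence. AOA 50uM used as positive control.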
HEK cytotox – Cytotoxic Profiling in HEK 293 Cell Line of Diverse Libraries Using Quantitative High-Throughput Screening. HEK 293 viability, ATP luminescence (CellTiter-Glo), 48-72 h. Potency, µM (highest dose often 115 µM), actives largely listed as inhibitors. 6.6% of 94,000 active. AID 1345083, 2018; also: nearly all actives have a fitted effect of over 60% in size
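CellTiter-Glo luminescence (cellular ATP) was read after 48 or 72 hr of compound exposure at 37 degree Celsius. Cells were HEK 293 plated at 250 cells/well.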
hNpr1 antagonist – Natriuretic polypeptide receptor (hNpr1) antagonism - Primary qHTS; HEK293 hNpr1 GloSensor cGMP, ANP-stimulated luminescence; Potency, µM (titrated, usually from 46.3 µM), usual class: inhibitors; 1.6% of 76,000 active; AID 1347048, 2019; calls by dose curve; also: nearly all actives have a fitted effect of over 60% in size
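HEK293 cells stably expressing human Npr1 and cGMP GloSensor pGS-40F, loaded 2 h with 2% GloSensor reagent, given compound 30 min at room temperature. Luminescence read before and 20 min after 0.1 nM hNppA.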
A number is an active result; . = inactive; ? = inconclusive; / = not tested or not shown; ! = a repeat was not active; [ ] = another dose, or the depositor's remark. Unless noted, calls follow the shape of the dose curve; as a rule, active = well fitted curve in the direction sought with a large enough effect; inconclusive = small, poorly fitted or top-dose-only effect, or another doubt; inactive = no such curve, though single readings can be large; an effect the other way counts as inactive or inconclusive.

SMILES	NIH3T3 tox	Luciferase inh	GPT2 inh	HEK cytotox	hNpr1 antagonist
COc1ccc(-c2noc([C@@H]3C[C@H](NS(=O)(=O)c4ccc(OC)cc4)CN3C)n2)cc1	?	22µM	.	40µM	?
CCN1C(=O)CCN(Cc2cn(C)c3ccccc23)CC12CCOCC2	?	/	.	79µM	/
O=C(Nc1ccc(Cl)cc1)NC1CCN(c2nccc(Nc3ccccc3F)n2)CC1	39.8µM	/	.	35.5µM	/
COCCN[C@H]1C[C@@H]2c3[nH]c4ccccc4c3C[C@@H](C(=O)OC)N2[C@H](c2ccccc2)C1	35µM	.	.	40µM	.
O=C(NC1CCN(c2cc(-c3ccc(Cl)cc3)[nH]n2)CC1)c1ccncc1	?	.	.	28µM	?
Cc1c(-c2ccccc2)[nH]c2c(CNC(=O)CCc3nncn3C)cc(Cl)cc12	?	22µM	.	?	.
Cc1ccc(C2Cn3nnc(C(=O)N4CCC(C(=O)NCc5cc(F)ccc5F)CC4)c3CO2)cc1 (configuration not stated)	.	35µM	.	.	.
O=C(NCC1CC1)c1ccc2nccn2c1	.	/	.	.	/
O=c1cc(-c2cccnc2)oc2c(NCC3CCOCC3)nccc12	?	.	.	.	.
COc1cccc(-c2nc3c([nH]2)CN(C(C)C(=O)NC2CCCCC2)CC3)c1 (configuration not stated)	?	.	.	?	.
Cc1ccc(C)c(-c2ccc(C(=O)NCCCn3ccnc3C(C)C)cn2)c1	?	.	.	?	?
COc1ccccc1-c1cc2c(ccn2Cc2ccncc2)c(N2CCOCC2)n1	?	.	.	?	.
O=C(c1ccc(F)c(Cl)c1)N1CCC2(CC1)CN(c1ccccc1)C2=O	39.8µM	.	.	89.1µM	.
O=C(Cc1cccc(F)c1)N1CCC2(CC1)NCCc1c2[nH]c2ccccc12	?	.	.	?	.
CCOC(=O)[C@H]1C[C@]2(CCCCNC2=O)N(C(=O)Cc2ccc(OC)cc2)[C@H]1c1ccco1	?	/	/	.	/
Cc1cccc(-c2cccc(CN3CCC(NC(=O)c4cccc(Cl)c4)CC3)c2)c1	20µM	/	.	28.2µM	/
COc1ccc(Nc2ccnc(N3CCN(C(=O)NC(C)C)CC3)n2)cc1	?	/	.	?	/
COc1ccc(C(=O)NC2CCN(Cc3cccc(-c4ccccc4OC)c3)CC2)cc1	?	/	/	22µM	/
COc1ccccc1-c1cc(C(=O)NCc2cccnc2)nn2cccc12	?	/	.	?	/
COc1ccc(C(=O)N2CCC3(CC2)CCN(Cc2cccs2)c2ccccc2O3)cc1	?	.	?	39.8µM	.
O=C(C1CCCCCC1)N1CCC(n2cc(C3CCCCC3)nn2)CC1	?	.	.	89.1µM	?
Cc1nc(CC2CCN(C(=O)c3cc4c(s3)CCC(C)C4)CC2)no1 (configuration not stated)	?	40µM	.	?	.
Cc1ccc(C2Cn3nnc(C(=O)N4CCC(C(=O)NCc5ccccc5F)CC4)c3CO2)cc1 (configuration not stated)	.	22µM	.	.	.
Cc1cc(CNC(=O)Cc2nonc2C)c2[nH]c(-c3ccccc3)c(C)c2c1	.	10µM	.	?	.
COc1ccc(-c2nnc3ccc(N4CCC(c5ccccc5)CC4)nn23)nc1	?	.	.	?	.
SMILES	NIH3T3 tox	Luciferase inh	GPT2 inh	HEK cytotox	hNpr1 antagonist
CN(C)S(=O)(=O)N1CCC(CCc2nc(C3CCOCC3)no2)CC1	.	/	.	?	/
CNC(=O)c1cc(C2CC2)nc2onc(C3CCN([S+](=O)([O-])c4ccccc4)C3)c12 (configuration not stated)	.	/	/	?	/
O=C(NCCNC(=O)c1ccc(C(F)(F)F)cc1)c1ccc(-c2cccc(C(F)(F)F)c2)cc1	.	/	/	.	/
CCOC(=O)N1CCC(COc2ccc3c(cnn3CC[S+](C)(=O)[O-])c2)CC1	79.4µM	?	.	?	?
CC(C)N1C[C@H](Oc2ccccc2)[C@@H]1C1CCN(C(=O)c2cccc(C#N)c2)CC1	.	/	.	.	/
O=C(NC1CCN(Cc2cccc(-c3cccs3)c2)CC1)c1cccc(Cl)c1	?	/	.	20µM!	/
Cc1cc(C)c2c(CC(=O)N[C@@H]3CCOC[C@H]3Oc3ccccn3)coc2c1	?	.	.[11.5 µM]	50µM	.
O=C(C1CCCN1C(=O)Nc1ccc(Cl)cc1)N1CCC(c2nc3ccncc3[nH]2)C1 (configuration not stated)	?	/	.	.	/
CCc1ccc(CNC(=O)C2CCN(C(=O)c3nnn4c3COC(c3ccc(C)cc3)C4)CC2)cc1 (configuration not stated)	.	40µM	.	.	.
Cc1ccc(C)c(C(=O)NCCn2ccn3nc(-c4cc(C)ccc4C)cc3c2=O)c1	?	.	.	39.8µM	.
COCCNC(=O)C1CCCN(c2nccc(Nc3ccccc3OC)n2)C1 (configuration not stated)	?	/	.	?	/
CC(=O)Nc1ccc(NC(=O)Cn2ccn3nc4c(c3c2=O)CCCCC4)cc1	?	.	?	35.5µM	.
Cn1c(=O)n([C@H]2CCN(C(=O)Cc3cccnc3)C2)c2ncccc21	.	/	.	.	/
O=[S+]([O-])(NC1CCCN(c2ccnc3ccnn23)C1)c1cccs1 (configuration not stated)	?	/	.	?	/
CCOc1cccc(CNC(=O)c2c(OC)cc(=O)n3c2CCCC3)c1	.	.	.	.	.
COc1ccc(C(=O)NCCn2ccn3nc(-c4cc(C)ccc4C)cc3c2=O)cc1OC	?	.	.	?	.
CC(C)[C@@H](C)/C=C/[C@@H](C)[C@H]1CC[C@H]2C3=CC=C4C[C@@H](O)CC[C@]4(C)C3=CC[C@]12C	/	/	.	/	/
CCCNC(=O)[C@@H]1Cc2cn(Cc3ccccn3)c3cccc(c23)[C@H](CC(C)C)N1	?	.	.	?	.
COCc1cc(=O)n(CC(=O)Nc2cccc(OC)c2)c(N2CCOCC2)n1	.	.	.	.	.
CCC(=O)N1CCc2ccc(OCc3nc(C(=O)NCCOC)co3)cc2C1c1ccc(C)cc1 (configuration not stated)	.	.	.	28.2µM	.
O=c1cc(-c2ccncc2)oc2c(-c3ccccc3O)nccc12	.	.	.	?	.
COc1ccc(NC(=O)N2CCc3c(c4ccccc4n3C)C2)cc1	?	?	.	?	.
CN(Cc1cccnc1)c1ccc2ncc(Nc3ccc4c(c3)OCO4)n2n1	?	.	.	?	.
Cc1noc2c(NCCN3CCOCC3)cc(-c3cccc(C(F)(F)F)c3)nc12	?	.	.	?	.
CCOC(=O)N1[C@@H](c2ccccc2)[C@@H](C(=O)O)C[C@]12CCCCN(CCOC)C2=O	?	/	/	.	/
C#CCNC(=O)c1nc2sccn2c1-c1cccc(C(F)(F)F)c1	?	/	.	?	/
